Assay results published in PubChem BioAssay AID652039 (The Scripps Research Institute Molecular Screening Center, 2013).
About 3,300 (0.89%) of roughly 370,000 compounds were called active. The sample holds actives, similar compounds and a random draw of the others, so the mix is not that of the screen.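 The calls were made as follows: active = activation above the mean of all tested compounds plus 3 SD, computed per campaign excluding outliers beyond control limits (cut at about 13% in these data); inactive = the rest.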

target: Kallikrein-7 (Homo sapiens) (UniProt P49862); experiment: proKLK7 zymogen activators, primary screen, biochemical, fluorescence intensity (AID 652039); conditions: purified proKLK7, EDANS-DABCYL substrate fluorescence; at 7 µM; hits give high values; 100% is mature enzyme control, 0% vehicle
Sequence (P49862 whole entry, looked up): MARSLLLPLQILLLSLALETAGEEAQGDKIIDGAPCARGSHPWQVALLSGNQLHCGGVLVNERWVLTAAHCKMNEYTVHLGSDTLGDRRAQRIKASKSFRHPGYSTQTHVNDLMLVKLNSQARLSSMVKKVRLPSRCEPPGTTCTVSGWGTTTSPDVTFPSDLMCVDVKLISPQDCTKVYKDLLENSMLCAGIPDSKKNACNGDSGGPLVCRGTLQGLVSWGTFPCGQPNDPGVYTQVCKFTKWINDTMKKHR

Q: With `COc1ccc(OC)c(Cc2cnc3nc(N)nc(N)c3c2C)c1` as the molecule, how does the activation read?
A: -0.29% (inactive)

Q: With `CC(C)(C)OC(=O)NCCc1ccccc1/C=C/S(=O)(=O)NCc1ccc(F)cc1` as the molecule, how does the activation read?
A: -0.22% (inactive)

Q: `Cc1nc2ccc(C(=O)N3CCN(C(=O)C(C)(C)C)CC3)cc2n1C1CCCC1` was tested. Which activation did it give?
A: -0.33% (inactive)

Q: With `CCC(=O)Nc1ccc2c(c1)C(=O)N(C)[C@H]1CC[C@H](CC(=O)NCCOC)O[C@@H]1CO2` as the molecule, how does the activation read?
A: -0.03% (inactive)

Q: Which activation does the source give for `CCCc1cc(=O)oc2c(C)c(OCC(=O)Nc3ccccn3)ccc12` here?
A: -0.69% (inactive)

Q: For `O=C(Oc1ccccc1)Oc1ccc2c(c1)oc(=O)c1ccccc12`, which activation is on record?
A: -0.49% (inactive)

Q: With `O=S1(=O)c2ccc(Br)cc2OC[C@H](Cc2ccccc2)N1Cc1cn(Cc2ccccc2)nn1` as the molecule, how does the activation read?
A: -0.03% (inactive)

Q: Which activation does the source give for `CC(=O)Nc1nc2ncccn2c1-c1ccc(C(F)(F)F)cc1` here?
A: 17.7% (active)

Q: How did the activation turn out when `O=C(CSc1nc2ccccc2nc1N1CCCCC1)N1CCN(S(=O)(=O)c2cccc([N+](=O)[O-])c2)CC1` was run?
A: 0.08% (inactive)

Q: Which activation does the source give for `O=C(NCCC1=CCCCC1)C1CCN(S(=O)(=O)c2ccc(Cl)s2)CC1` here?
A: 0.13% (inactive)

Q: How did the activation turn out when `CN(C)CCN1CCN(c2cc(-c3cccc(Cl)c3)nc3ccnn23)CC1` was run?
A: 18.8% (active)

Q: Which activation does the source give for `CC(C)(C)C(=O)Nc1ccc(-c2cn3cccnc3n2)cc1` here?
A: 65.9% (active)

Q: `CCOC(=O)[C@]12CCCC3=C1N(CCC3)C(=O)[C@@H](CC(=O)NCC13CC4CC(CC(C4)C1)C3)C2` was tested. Which activation did it give?
A: 0.33% (inactive)

Q: How did the activation turn out when `O=C(C1CCCN1S(=O)(=O)c1ccccc1)N1CCc2ccccc2C1` (stereo not drawn) was run?
A: -0.08% (inactive)

Q: With `C/C(N)=C(/C#N)C(=O)COC(=O)c1cc(-c2cccc(Br)c2)nc2ccccc12` as the molecule, how does the activation read?
A: 0.31% (inactive)

Q: How did the activation turn out when `CCc1nc(Nc2ccc3nccnc3c2)c2oc3ccccc3c2n1` was run?
A: -2.9% (inactive)

Q: Which activation does the source give for `CCC(Oc1ccccc1)C(=O)OCC(=O)Nc1c(C)nn(-c2ccccc2)c1C` (stereo not drawn) here?
A: -0.3% (inactive)

Q: Which activation does the source give for `COc1ccc(N2CCN(C(=O)CSc3nnc4ncccn34)CC2)cc1` here?
A: 0.11% (inactive)

Q: Which activation does the source give for `CCOC(=O)c1cc2c(=O)n3ccccc3nc2n(CC(C)C)c1=NC(=O)c1c(-c2c(F)cccc2Cl)noc1C` here?
A: 0.37% (inactive)

Q: With `COc1cccc(NC(=O)CN(C)C(=O)Cc2ccc(Cl)cc2Cl)c1` as the molecule, how does the activation read?
A: -0.14% (inactive)

Q: `CC(C)CCNc1nc(N2CCCC2)c2c(c1C#N)CCN(C)C2` was tested. Which activation did it give?
A: -0.46% (inactive)

Q: How did the activation turn out when `O=C(NC1CCCC1)C1CSCCS(=O)(=O)N1Cc1ccccc1` (stereo not drawn) was run?
A: 0.33% (inactive)

Q: For `CCOCCCNC(=O)c1cc2c(=O)n3ccccc3nc2s1`, which activation is on record?
A: 40.6% (active)

Q: For `COc1ccc([C@H]2OC(=O)C[C@H]2C(=O)N2CCN(c3ccccc3F)CC2)cc1OC`, which activation is on record?
A: -0.74% (inactive)

Q: For `O=C(/C=C/[C@H]1O[C@@H](n2cnc3c(NC(=O)c4ccccc4)ncnc32)[C@H](O)[C@@H]1O)NCc1ccccc1`, which activation is on record?
A: 0.53% (inactive)

Q: Which activation does the source give for `c1csc(-c2nnc(SCc3nc4ccccc4[nH]3)o2)c1` here?
A: 1.12% (inactive)

Q: With `CCOC(CNC(=O)C(=O)NCC(c1ccco1)N1CCN(c2ccc(OC)cc2)CC1)OCC` (stereo not drawn) as the molecule, how does the activation read?
A: -0.14% (inactive)

Q: With `Nc1c(-c2ccc(F)cc2)cnc2ncnn12` as the molecule, how does the activation read?
A: 0.09% (inactive)

Q: With `C=CS(=O)(=O)N(Cc1nnn(Cc2ccccc2)c1Br)[C@H](C(=O)OC)C(C)C` as the molecule, how does the activation read?
A: -0.36% (inactive)

Q: With `Clc1ccc2nc(-c3ccccc3)nc(C(Cl)Cl)c2c1` as the molecule, how does the activation read?
A: -0.5% (inactive)

Q: How did the activation turn out when `CCCc1cc(=O)oc2c(C)c(O)c(CN3CCCCC3)cc12` was run?
A: 58.8% (active)

Q: `COc1ccc(CN2C/C(=C/c3ccccc3)N3C(=O)C[C@@H](c4ccccc4)N=C23)c(OC)c1` was tested. Which activation did it give?
A: -0.63% (inactive)

Q: How did the activation turn out when `CCOC(=O)COc1cc(OCC(=O)OCC)c2c(=O)cc(-c3ccccc3)oc2c1` was run?
A: 13.1% (active)

Q: For `CCCCC(=O)Nc1ccc(C(=O)NCCCn2ccnc2)cc1`, which activation is on record?
A: 0% (inactive)

Q: `COCc1cc(=O)[nH]c(-c2ccc(C(F)(F)F)cc2)n1` was tested. Which activation did it give?
A: 0.23% (inactive)

Q: With `OCCNc1nc2ccccc2n1-c1ncnc2sc3c(c12)CCC3` as the molecule, how does the activation read?
A: -0.67% (inactive)

Q: Which activation does the source give for `CCCCNC(=O)CCn1c(=O)c2ccccc2n(Cc2cc(C)ccc2C)c1=O` here?
A: -0.3% (inactive)

Q: Which activation does the source give for `COc1ccc(CNC(=O)COC(=O)C(CCSC)N2C(=O)c3ccccc3C2=O)cc1` (stereo not drawn) here?
A: 0.41% (inactive)

Q: For `Cc1ccccc1NC(=O)C1CCN(c2ncccn2)CC1`, which activation is on record?
A: 0.11% (inactive)

Q: Which activation does the source give for `COC(=O)c1cnn2c(C(F)(F)F)cc(-c3ccco3)nc12` here?
A: 23.1% (active)

Q: Which activation does the source give for `Cc1cc(=O)[nH]c(SCC(=O)Nc2ccc(F)cc2F)n1` here?
A: -0.3% (inactive)

Q: With `CCOc1ccccc1C1C(C(=O)OC)=CN(C)C=C1C(=O)OC` as the molecule, how does the activation read?
A: 46.1% (active)

Q: With `O=C(NCc1ccco1)c1cnn2c(C(F)(F)F)cc(-c3ccco3)nc12` as the molecule, how does the activation read?
A: 0.06% (inactive)

Q: Which activation does the source give for `CCCCNC(=O)C[C@H]1C[C@@]2(C(=O)OC)C(=C[C@H](COCc3ccccc3)O[C@@H]2C)N(Cc2ccc(Cl)cc2Cl)C1=O` here?
A: -0.06% (inactive)

Q: How did the activation turn out when `COC(=O)C1CN(CCc2ccccc2)CCS(=O)(=O)N1Cc1cccc(Cl)c1` (stereo not drawn) was run?
A: -0.14% (inactive)

Q: With `CCCc1nnc(NC(=O)CCC(=O)N2CCN(S(=O)(=O)c3ccc(OC)cc3)CC2)s1` as the molecule, how does the activation read?
A: -0.03% (inactive)

Q: How did the activation turn out when `COc1ccc(C)cc1N(C)C(=O)c1coc(=O)c2ccccc12` was run?
A: 0.1% (inactive)

Q: For `CN(C)C(=O)c1coc2nc3ccccc3nc12`, which activation is on record?
A: 39.4% (active)

Q: Which activation does the source give for `CN(C)C(=O)c1cc(Br)ccc1Cl` here?
A: -0.57% (inactive)

Q: For `C=CCN(C)CC#Cc1ccccc1`, which activation is on record?
A: -0.36% (inactive)

Q: How did the activation turn out when `CCCCCN1CCCCC(NC(=O)C(C)CCC)C1=O` (stereo not drawn) was run?
A: 0.5% (inactive)

Q: `O=C(CNS(=O)(=O)c1ccccc1F)N1CCN(c2ccccn2)CC1` was tested. Which activation did it give?
A: -0.03% (inactive)

Q: For `CCOc1ccccc1-c1cc(C(=O)N/N=C(\C)c2cccnc2)c2ccccc2n1`, which activation is on record?
A: -4.03% (inactive)

Q: With `O=C(NCCN1CCOCC1)c1cc(-c2cccs2)nc2ccccc12` as the molecule, how does the activation read?
A: 18.3% (active)

Q: How did the activation turn out when `O=C(NCCCN1CCOCC1)c1cnn2c(-c3ccccc3)cc(-c3ccccc3)nc12` was run?
A: -3.01% (inactive)

Q: For `CCCCN(C)CCCNC(=O)c1cc(-c2cccs2)nc2ccccc12`, which activation is on record?
A: 47.9% (active)

Q: Which activation does the source give for `O=C(NNC(=O)c1cc(-c2ccccc2Cl)nc2ccccc12)c1csc(N2CCOCC2)n1` here?
A: -0.59% (inactive)

Q: `CN(C)CCNC(=O)c1ccc(Cl)c2cc3ccccc3nc12` was tested. Which activation did it give?
A: 6.31% (inactive)
